According to PubChem BioAssay AID488866 (Broad Institute, 2010):
Entries with a potency or affinity are not part of this list. Calls of active or inactive are those of the source.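 Rule for the calls: active = compounds that lower nitrite signal with fitted half-max concentration up to ten times top dose; inconclusive = flat curves showing 30 to 70% inhibition, or poor fits; inactive = the rest.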

Experiment: inhibitors of cytokine-induced nitrite release, dose response, cell-based, Griess absorbance, INS-1E, dry powder (AID 488866)
Settings: INS-1E cytokine-induced nitrite, 48 h; series mostly up to 19.5 µM

outcome, inactive:
C[C@@H]1CN([C@@H](C)CO)C(=O)c2cccc(NC(=O)Nc3cccc4ccccc34)c2O[C@H]1CN(C)S(=O)(=O)c1ccc2c(c1)OCCO2
C[C@@H]1CN([C@@H](C)CO)C(=O)c2cccc(NC(=O)Nc3cccc4ccccc34)c2O[C@H]1CN(C)S(=O)(=O)Cc1ccc(F)cc1
COc1ccccc1S(=O)(=O)N(C)C[C@@H]1Oc2c(NC(=O)Nc3cccc4ccccc34)cccc2C(=O)N([C@@H](C)CO)C[C@H]1C
COc1ccc(S(=O)(=O)N(C)C[C@@H]2Oc3c(NC(=O)Nc4cc(F)cc5c4OCOC5)cccc3C(=O)N([C@@H](C)CO)C[C@H]2C)cc1
C[C@@H]1CN([C@@H](C)CO)C(=O)c2cccc(NC(=O)Nc3cccc4ccccc34)c2O[C@H]1CN(C)S(=O)(=O)c1ccc(Oc2ccccc2)cc1
COc1ccc(S(=O)(=O)N(C)C[C@@H]2Oc3c(NC(=O)Nc4cccc5c4CCCC5)cccc3C(=O)N([C@@H](C)CO)C[C@H]2C)cc1
COc1ccc(S(=O)(=O)N(C)C[C@@H]2Oc3c(NC(=O)Nc4ccc5c(c4)OCCO5)cccc3C(=O)N([C@@H](C)CO)C[C@H]2C)cc1
COc1cccc(S(=O)(=O)N(C)C[C@@H]2Oc3c(NC(=O)Nc4cccc5ccccc45)cccc3C(=O)N([C@@H](C)CO)C[C@H]2C)c1
Cc1ccc(S(=O)(=O)N(C)C[C@@H]2Oc3c(NC(=O)Nc4ccc(F)cc4)cccc3C(=O)N([C@H](C)CO)C[C@H]2C)cc1
C[C@@H]1CN([C@@H](C)CO)C(=O)c2cccc(NC(=O)Nc3cccc4ccccc34)c2O[C@H]1CN(C)S(=O)(=O)c1ccc(F)cc1
COc1ccc(S(=O)(=O)N(C)C[C@@H]2Oc3c(NC(=O)Nc4cc(F)ccc4F)cccc3C(=O)N([C@@H](C)CO)C[C@H]2C)cc1
Cc1ccc(S(=O)(=O)N(C)C[C@@H]2Oc3c(NC(=O)Nc4cccc5ccccc45)cccc3C(=O)N([C@@H](C)CO)C[C@H]2C)cc1
C[C@@H]1CN([C@@H](C)CO)C(=O)c2cccc(NC(=O)Nc3cccc4ccccc34)c2O[C@H]1CN(C)S(=O)(=O)c1ccc2c(c1)CCC(=O)N2
C[C@@H]1CN([C@@H](C)CO)C(=O)c2cccc(NC(=O)Nc3cccc4ccccc34)c2O[C@H]1CN(C)S(=O)(=O)c1ccccc1F
C[C@@H]1CN([C@@H](C)CO)C(=O)c2cccc(NC(=O)Nc3ccc(F)cc3)c2O[C@H]1CN(C)S(=O)(=O)c1ccc(Cl)cc1
COc1ccc(S(=O)(=O)N(C)C[C@@H]2Oc3c(NC(=O)Nc4cccc5c4ccn5C)cccc3C(=O)N([C@@H](C)CO)C[C@H]2C)cc1
COc1ccc(S(=O)(=O)N(C)C[C@@H]2Oc3c(NC(=O)Nc4cccc5c4CC(C)(C)O5)cccc3C(=O)N([C@@H](C)CO)C[C@H]2C)cc1
COc1ccc(S(=O)(=O)N(C)C[C@@H]2Oc3c(NC(=O)Nc4cccc5ccccc45)cccc3C(=O)N([C@@H](C)CO)C[C@H]2C)cc1
Cc1ccc(S(=O)(=O)N(C)C[C@@H]2Oc3c(NC(=O)Nc4ccc(F)cc4)cccc3C(=O)N([C@@H](C)CO)C[C@H]2C)cc1
COc1ccc(S(=O)(=O)N(C)C[C@@H]2Oc3ccc(NC(=O)Nc4cccc5ccccc45)cc3C(=O)N([C@@H](C)CO)C[C@H]2C)cc1
COc1ccc(S(=O)(=O)N(C)C[C@@H]2Oc3c(NC(=O)c4cccc5ccccc45)cccc3C(=O)N([C@@H](C)CO)C[C@H]2C)cc1
COc1ccc(S(=O)(=O)N(C)C[C@@H]2Oc3c(NC(=O)Nc4ccc5occc5c4)cccc3C(=O)N([C@@H](C)CO)C[C@H]2C)cc1
COc1ccc(S(=O)(=O)N(C)C[C@@H]2Oc3c(NC(=O)Nc4cccc(-c5ncccn5)c4)cccc3C(=O)N([C@@H](C)CO)C[C@H]2C)cc1
C[C@@H]1CN([C@@H](C)CO)C(=O)c2cccc(NC(=O)Nc3ccc(F)cc3)c2O[C@H]1CN(C)S(=O)(=O)c1ccc(F)cc1
COc1ccc(S(=O)(=O)N(C)C[C@@H]2Oc3c(NC(=O)Nc4cccc5c4NSN5)cccc3C(=O)N([C@@H](C)CO)C[C@H]2C)cc1
COc1ccc(S(=O)(=O)N(C)C[C@@H]2Oc3c(NC(=O)Nc4cccc5ccccc45)cccc3C(=O)N([C@@H](C)CO)C[C@H]2C)cc1F
